Each structure is given as a SMILES string. Counter-ions that a name gives are not always drawn.

For this assay, the system named is Danio rerio larvae (5 dpf). Description: excitability to 1-s acoustic pulses, difference vs DMSO (percentage points (treated minus DMSO)); higher = more of the behaviour than the DMSO vehicle control. Conditions: 10 µM; exposure time: 3 h pre-incubation + 3 h imaging. Here is the method:
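5-dpf wild-type zebrafish larvae were imaged in 96-well plates. They were treated with 190 Tocris FDA-approved drugs at 10 µM (1 µl/ml DMSO) for 3 h before and 3 h during imaging at 28.5 °C, 48 larvae per drug. Automated image analysis gave % time moving and optomotor responses. Values are drug group mean minus DMSO vehicle mean (n=844), in percentage points, for 10 behaviours.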
For `CN1C[C@H](C(=O)N[C@]2(C)O[C@@]3(O)[C@@H]4CCCN4C(=O)[C@H](Cc4ccccc4)N3C2=O)C[C@@H]2c3cccc4[nH]cc(c34)C[C@H]21` [Dihydroergotamine mesylate], the “excitability to 1-s acoustic pulses” value came out at 1.17. Under `CC(C)C[C@H]1C(=O)N2CCC[C@H]2[C@]2(O)O[C@](NC(=O)[C@@H]3C=C4c5cccc6[nH]c(Br)c(c56)C[C@H]4N(C)C3)(C(C)C)C(=O)N12` [Bromocriptine mesylate] stands 17.6; under `COc1cc2c(cc1OC)C1CC(=O)C(CC(C)C)CN1CC2` (configuration not stated) [Tetrabenazine], 21.7. For `O=c1[nH]c2ccccc2n1C1CCN(CCCC(c2ccc(F)cc2)c2ccc(F)cc2)CC1` [Pimozide] the value was -3.54. Turning to `CC[C@@H](C(N)=O)N1CCCC1=O` [Levetiracetam], the “excitability to 1-s acoustic pulses” value turned out to be 1.84.

Consider `Cc1cccc([C@H](C)c2c[nH]cn2)c1C` [Dexmedetomidine hydrochloride], for which the “excitability to 1-s acoustic pulses” value stood at 8.78. With `COc1ccc(C(CN(C)C)C2(O)CCCCC2)cc1` (configuration not stated) [Venlafaxine hydrochloride], the “excitability to 1-s acoustic pulses” value turned out to be 8.33. Regarding `CC(O)(CS(=O)(=O)c1ccc(F)cc1)C(=O)Nc1ccc(C#N)c(C(F)(F)F)c1` (configuration not stated) [Bicalutamide], the “excitability to 1-s acoustic pulses” value stood at 3.69. For `C=C1C[C@@H]2[C@H](CC[C@]3(C)C(=O)CC[C@@H]23)[C@@]2(C)C=CC(=O)C=C12` [Exemestane] the value was 11.5. For `CCN(C)C(=O)Oc1cccc([C@H](C)N(C)C)c1` [Rivastigmine tartrate] the value was 2.04. As for `C=CCN1C[C@H](C(=O)N(CCCN(C)C)C(=O)NCC)C[C@@H]2c3cccc4[nH]cc(c34)C[C@H]21` [Cabergoline], the “excitability to 1-s acoustic pulses” value worked out at 10. Consider `N[C@@H]1C[C@H]1c1ccccc1` [Tranylcypromine hydrochloride], for which the “excitability to 1-s acoustic pulses” value came to 0.887.

The values are drawn from the supplement of paper PMC9023506.
